Screening data (PubChem)
HDAC3 inhib: blocks human histone deacetylase 3; O15379; recombinant HDAC3, fluorogenic peptide/trypsin coupled, fluorescence; inhibition, % at 8.3 µM; hit rate 0.15% among 320,000; AID 2718; in the data active = inhibition above about 26%, passing the limit was not always enough; inconclusive = no clear call, values can overlap the other calls
IDE cell activ: boosts human insulin-degrading enzyme activity in HEK cells; P14735; FAbeta-B cleavage, fluorescence polarization; 0% vehicle, 100% cell-free pure enzyme wells; activation, % at 5.96 µM; hit rate 0.073% among 340,000; AID 493087;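 active = activation above the mean of all tested compounds plus 3 SD, set per screening campaign, cut at about 17% in these data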
Target sequence (P14735 whole entry, looked up): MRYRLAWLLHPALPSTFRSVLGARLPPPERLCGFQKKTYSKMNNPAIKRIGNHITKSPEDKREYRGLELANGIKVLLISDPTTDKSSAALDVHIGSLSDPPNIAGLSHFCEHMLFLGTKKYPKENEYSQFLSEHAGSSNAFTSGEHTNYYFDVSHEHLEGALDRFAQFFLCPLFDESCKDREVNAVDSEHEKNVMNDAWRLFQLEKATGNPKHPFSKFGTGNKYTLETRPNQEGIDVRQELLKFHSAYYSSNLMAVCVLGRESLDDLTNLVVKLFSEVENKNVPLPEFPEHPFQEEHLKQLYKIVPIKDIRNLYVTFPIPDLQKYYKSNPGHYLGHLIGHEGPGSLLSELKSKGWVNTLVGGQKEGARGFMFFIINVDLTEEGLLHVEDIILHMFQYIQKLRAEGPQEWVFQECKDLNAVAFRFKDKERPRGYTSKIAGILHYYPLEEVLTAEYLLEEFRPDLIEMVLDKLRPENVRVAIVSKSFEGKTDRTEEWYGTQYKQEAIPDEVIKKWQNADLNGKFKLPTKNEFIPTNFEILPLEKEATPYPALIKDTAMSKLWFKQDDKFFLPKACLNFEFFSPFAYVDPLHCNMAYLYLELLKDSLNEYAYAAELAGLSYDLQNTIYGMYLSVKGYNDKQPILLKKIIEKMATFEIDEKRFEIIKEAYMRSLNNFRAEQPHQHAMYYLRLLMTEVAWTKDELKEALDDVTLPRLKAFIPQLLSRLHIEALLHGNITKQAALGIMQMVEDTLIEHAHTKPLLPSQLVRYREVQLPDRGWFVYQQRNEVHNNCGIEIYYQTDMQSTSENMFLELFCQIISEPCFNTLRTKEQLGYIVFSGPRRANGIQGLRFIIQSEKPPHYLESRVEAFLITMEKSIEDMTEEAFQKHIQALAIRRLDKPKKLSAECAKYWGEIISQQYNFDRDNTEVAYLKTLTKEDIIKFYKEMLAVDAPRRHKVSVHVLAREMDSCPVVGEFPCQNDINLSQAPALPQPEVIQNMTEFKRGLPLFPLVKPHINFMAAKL
Mot1-301 SUMO: SUMOylation pathway inhibition by Mot1-301 growth rescue; S. cerevisiae Mot1-301 growth rescue, ATP luminescence, 38.5C; percent above DMSO median, 100 means doubled; hit rate 1% among 320,000; growth rescue, % at 18.8 µM;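 active = every valid replicate shows activation above 250% relative to neutral control wells; inactive = the rest, any valid replicate at or below 250%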;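 note: OY570 slx delta 5 strain wells were the positive control but not used for scaling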
LANA-H2B inh: blocks KSHV LANA binding to histone H2A/H2B | cell-free LANA-H2A/H2B peptide, fluorescence polarization | hit rate 0.6% among 320,000 | Q9QR71 | inhibition, % (concentration not given with the values); in the data active = inhibition mostly above about 10%, no sharp cut-off; inactive = mostly below about 6.7%
IDE cell inh: cellular human IDE inhibition. HEK cells, FAbetaB cleavage, fluorescence polarization. AID 434962. P14735. hit rate 0.41% among 320,000. inhibition, % at 5.59 µM;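 active = percent inhibition above the average of all tested compounds plus 3 SD, set per screening campaign, cut at about 16% in these data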;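 note: IDE supplied by intact live HEK cells; FP after avidin binding of uncleaved biotin substrate so inhibition keeps polarization high; 0% = DMSO wells and 100% = 60 µM reference IDE inhibitor Ii1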
Yeast Mot1 SUMO: SUMO pathway inhibitors in yeast Mot1-301 growth. growth activity, percent, % at 42 µM. shares compounds with Mot1-301 SUMO. 2,300 tested, under 10 active. S. cerevisiae Mot1-301 galactose growth, ATP luminescence, 24 h; -100 = growth of slx-deleted rescue strain;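 active = Signal drops as the depositor expects, and the fitted half-maximal dose is no more than ten times the top valid tested dose; inconclusive = Poor fit, or a flat curve whose signal drops by 30% to 70%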;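 note: more negative values mean stronger growth rescue toward the control strain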
The depositor's hits bear a star; i = inactive; ? = inconclusive; / = no result shown; + = active, no number. Compounds with a hit are over-represented: about 2.1% of the library has one in this group of screens.

SMILES | HDAC3 inhib | IDE cell activ | Mot1-301 SUMO | LANA-H2B inh | IDE cell inh | Yeast Mot1 SUMO
COC(=O)C(CC(C)C)NC(=O)CNC(=O)c1ccccc1C (stereo not given) | ? | -1 | + | 2 | 4 | 0
COc1ccccc1NC(=S)N(Cc1ccco1)Cc1cc2cccc(C)c2[nH]c1=O | -10 | 6 | 387* | -2 | 3 | 0
Cc1ccc(NC(=O)Cn2c(CCC(=O)O)ccc2-c2cccs2)cc1 | 0 | 0 | 526* | -1 | -3 | 0
CC1CCCCC1NC(=O)COC(=O)c1ccc2c(=O)n3c(nc2c1)CCC3 (stereo not given) | -4 | 8 | 2 | 4 | 1 | /
CC(C)CNC(=O)CN(c1ccccc1)S(=O)(=O)c1ccccc1[N+](=O)[O-] | -2 | 0 | -3 | -5 | 0 | /
Cc1ccc(Cn2c(NCCc3ccccc3)nc3c2c(=O)n(C)c(=O)n3C)cc1 | 9 | -1 | 970* | -3 | 3 | 1
O=C1CC(c2ccccc2)(c2ccccc2)c2ccccc21 | / | 6 | / | / | / | /
COc1ccc(CN(CC(=O)NCCc2ccccc2)C(=O)CCC(=O)Nc2cc(C)ccn2)cc1 | 2 | 1 | 15 | -9 | 0 | /
CCOCCCN(C(=O)c1snc(C(N)=O)c1N)C(C(=O)NC1CCCC1)c1ccc(O)c(OC)c1 (stereo not given) | -11 | 4 | -23 | 2 | 1 | /
CN1C(=O)/C(=C/c2ccc(OCc3ccccc3F)cc2)NC1=S | -9 | -1 | 375* | 6 | 6 | 0
CCCCSCCCNC(=O)Nc1cccc(OC)c1 | -5 | 5 | 549* | 3 | 3 | -1
COC(=O)c1ccccc1N(C)S(=O)(=O)c1cc2c3c(c1)CCC(=O)N3CCC2 | -1 | 4 | 0 | 0 | -3 | /
COC(=O)C1CCN(S(=O)(=O)Cc2ccccc2)CC1 | -1 | 0 | 689* | 8 | 0 | 0
O=S(=O)(c1cccc(-c2nnco2)c1)N1CCCC1 | 3 | 2 | + | -2 | -2 | 0
CCOC(=O)C1CCN(C(=O)c2sccc2Cl)CC1 | -2 | 3 | 567* | 2 | -5 | 1
CCn1cc(C(c2ccccc2)C(C(C)=O)[N+](=O)[O-])c2ccccc21 (stereo not given) | 11 | 0 | -25 | -1 | 6 | /
Cc1cccc(C(=O)NCC(=O)N2CCN(c3ccc(Cl)cc3)CC2)c1 | -1 | -1 | 368* | -2 | 9 | 0
CC(=O)c1cccc(NC(=O)CN(c2ccc(F)cc2)S(C)(=O)=O)c1 | 4 | 1 | -3 | 1 | 3 | /
CC(CC(=O)NNC(=O)c1cccc(Cl)c1)c1ccccc1 (stereo not given) | -5 | 0 | -7 | 3 | -1 | /
Nc1cc(C(=O)OCC(=O)N2CCOCC2)ccc1Cl | -2 | -1 | 399* | 7 | -2 | 0
COc1ccc(CSCC(=O)N/N=C/c2ccccc2O)cc1 | -5 | 10 | 3 | 4 | 6 | /
COc1ccc(/C=N\Nc2ccc([N+](=O)[O-])cc2)c(C(=O)O)c1OC | 10 | 1 | 455* | 7 | 7 | 0
CCCOc1ccc(C(F)(F)F)cc1NC(=O)CCc1c(C)noc1C | 5 | 2 | 1 | 6 | -6 | /
CC(C)c1cc(N2CCOCC2)n2ncc(-c3ccccc3)c2n1 | -13 | 4 | 489* | -1 | / | 0
O=c1[nH]c(=O)n([C@H]2C[C@H](O)[C@@H](CO)O2)cc1Br | 5 | -2 | -10 | 3 | 0 | /
SMILES | HDAC3 inhib | IDE cell activ | Mot1-301 SUMO | LANA-H2B inh | IDE cell inh | Yeast Mot1 SUMO
CCn1nnnc1SCC(=O)N1N=C(c2cccs2)CC1c1cccs1 (stereo not given) | / | -2 | / | / | / | /
Nc1ncc(-n2cncn2)c(-c2ccc(Cl)cc2)n1 | -8 | 9 | -2 | 1 | 1 | /
Cn1c(SCC(=O)Nc2nnc(-c3ccccc3)o2)nnc1C1CC1 | -4 | 3 | 545* | 0 | -5 | 0
CCCn1c(SCC(=O)NC2CCC(C)CC2)n[nH]c1=O (stereo not given) | -1 | 3 | 3 | 11 | 2 | /
O=c1c2c3c(sc2n2cnnc2n1-c1ccccc1)N(Cc1ccccc1)CCC3 | -5 | / | 445* | -1 | -1 | 0
COc1ccccc1CNc1ncnc2nc[nH]c12 | 0 | -7 | 671* | 4 | 3 | 0
CSc1nc(-c2ccco2)nn1C(=O)c1ccc(C)cc1 | ? | 3 | -18 | 2 | 2 | /
Cc1cccc(C)c1NC(=O)CNC(=O)C(C)NC(C)c1ccccc1Br (stereo not given) | 0 | 4 | 7 | -8 | 4 | /
Cc1nn(C(=O)CCC(=O)NCc2ccc(OC(C)C)cc2)c2ccccc12 | / | 6 | / | / | 6 | /
O=C(CC1C(=O)NCCN1Cc1c(F)cccc1Cl)NC1CCCCCC1 (stereo not given) | 8 | 3 | -3 | -8 | -3 | /
CCC(=O)c1c[nH]c(C(=O)NCCCn2ccnc2)c1 | 9 | 1 | + | -4 | -4 | 0
COc1ccc(CN(C)C(=O)c2ccc(COc3ccccc3)cc2)c(OC)c1 | -1 | 3 | 111 | -1 | -7 | /
Cc1cc(C)c2c(N)c(C(=O)NN)sc2n1 | 1 | -3 | 47 | -2 | 0 | /
COc1ccc(NC(=O)CN(C)C(=O)/C=C/c2cn(-c3ccccc3)nc2-c2ccc(F)cc2)cc1 | 15 | -1 | 567* | 4 | 0 | 1
Nc1nc2ccccc2cc1-c1cccs1 | -29 | 7 | 435* | 4 | -6 | -1
CN(C)c1ccc(C(CNS(=O)(=O)c2ccc([N+](=O)[O-])cc2)N2CCOCC2)cc1 (stereo not given) | 2 | 1 | 575* | 1 | 1 | 0
CCOC(=O)C1CCCN(S(=O)(=O)c2cc(C(=O)OC)n(C)c2)C1 (stereo not given) | -2 | 2 | -3 | -6 | -3 | /
O=C1CCCC2=C1C(c1ccncc1)c1c(nc(SCc3ccccc3Cl)[nH]c1=O)N2 (stereo not given) | 2 | 3 | 682* | 1 | 4 | 0
CCc1[nH]nc(C(=O)NC2CCCc3c2cnn3-c2cc(C)cc(C)c2)c1C (stereo not given) | -2 | 4 | -1 | 1 | 2 | /
O=C(NCCN1CCOCC1)Nc1ccc(Cl)cc1Cl | 2 | -3 | 901* | 2 | 7 | 1
CC(C)(C)SCCNC(=O)c1ccc(CN2CCc3ccccc3C2)cc1 | -1 | 0 | 0 | 0 | 0 | /
Cc1ccc(N(C(=O)CCl)C(C(=O)NC2CCCCC2)c2cccnc2)cc1C (stereo not given) | -10 | / | 369* | i | 9 | 0
COc1cc(S(=O)(=O)Nc2cccc3cn[nH]c23)c(OC)cc1C | 5 | 2 | -1 | 3 | -3 | /
Cc1ccc(S(=O)(=O)Cc2ccc(C(=O)N3CCN(c4ccccn4)CC3)o2)cc1 | -1 | -1 | 537* | -3 | -1 | 0
